From PubChem BioAssay (Tox21)
Inconclusive results are not listed. Calls of active or inactive are those of the source. Unless noted, the call rests on the fitted dose curve; in most records, active means well fitted curve in the direction sought with a large enough effect in the repeat runs; inconclusive means weak or mixed curves; inactive means no such curve, though single readings can be large; an effect the other way counts as inactive or inconclusive.

Key:
[1] = qHTS assay for small molecule agonists of the p53 signaling pathway (AID 651631; calls by dose curve; further: nearly all actives have a fitted effect of over 15% in size)
Summary of the method: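 Beta-lactamase reporter activity under p53 response elements was quantified in HCT-116 cells by FRET fluorescence, following 16 h incubation with test compounds at 37 °C and 2 h substrate development at room temperature.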

[2] = qHTS assay for small molecules that induce genotoxicity in human embryonic kidney cells expressing luciferase-tagged ATAD5 (AID 651632); further: nearly all actives have a fitted effect of over 15% in size
Summary of the method: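 Test compounds were delivered by pin tool onto HEK293T reporter cells (2,000/well) expressing ATAD5 fused to luciferase. After 16 hr at 37C, 5% CO2, Amplite was added for 30 min at room temperature and luminescence was measured.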

[3] = qHTS assay for small molecule agonists of the p53 signaling pathway - cell viability (AID 651633; calls by dose curve;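 further: p53RE-bla HCT reporter cells with a stable beta-lactamase p53 reporter; series mostly up to about 83 µM; nearly all actives have a fitted effect of over 30% in size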)
Summary of the method: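 p53RE-bla cells were treated with compound for 16 hours at 37 C. Cytotoxicity was then measured as CellTiter-Glo luminescence after 30 min at room temperature.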

[4] = qHTS assay for small molecules that induce genotoxicity in human embryonic kidney cells expressing luciferase-tagged ATAD5 - cell viability (AID 651634; calls by dose curve; further: nearly all actives have a fitted effect of over 25% in size)
Summary of the method: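 Quantitative high-throughput format. HEK293T cells expressing ATAD5 fused to luciferase were plated at 2,000 cells/well and treated 15.5 hr with compound versus DMSO. Viability was determined by fluorescent live-cell protease substrate, 30 min at 37C.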

[5] = qHTS assay for small molecule disruptors of the mitochondrial membrane potential - cell viability (AID 720634; calls by dose curve;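 further: human HepG2 liver cancer cells; series mostly up to about 83 µM; nearly all actives have a fitted effect of over 20% in size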)
Summary of the method: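 Same-well counter-screen: following the MMP dye addition, CellTiter-Glo was added to 1 hr compound-treated HepG2 cells and luminescence read after 30 min at room temperature.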

[6] = qHTS assay for small molecule disruptors of the mitochondrial membrane potential (AID 720635); further: potency means the concentration at half of the fitted maximal effect
Summary of the method: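 HepG2 cells exposed to compound 1 hr at 37C, then Mito-MPS dye 30 min. Ratio read of aggregate (540/590 nm) versus monomer (490/535 nm) fluorescence.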

[7] = qHTS assay to test for compound auto fluorescence at 590 nm (red) in HepG2 cells (AID 720674)
Summary of the method: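 Seeding: 2,000 HepG2 cells/well, MEM/10% FBS, overnight 37 C. Dosing: compound vs DMSO. Incubation: 1 hr, 37 C, 5% CO2. Read: fluorescence 540 ex/590 em, Rose Bengal sodium as red reference.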

[8] = qHTS assay to test for compound auto fluorescence at 535 nm (green) in HepG2 cells (AID 720675)
[9] = qHTS assay to test for compound auto fluorescence at 460 nm (blue) in HEK293 cells (AID 720678)
Summary of the method: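 Triamterene serves as the blue fluorophore standard. Compound signal at 405/460 nm is read in HEK293 wells (2,000 cells, 10% dialyzed FBS) after overnight treatment at 37C.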

[10] = qHTS assay to test for compound auto fluorescence at 535 nm (green) in HEK293 cells (AID 720680)
[11] = qHTS assay to test for compound auto fluorescence at 460 nm (blue) in HEK293 cell free culture (AID 720681)
Summary of the method: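 Compounds were added to cell-free DMEM with 10% FBS and fluorescence read directly. The blue channel used 405 nm excitation and 460 nm emission, with triamterene as the reference fluorophore.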

[12] = qHTS assay to test for compound auto fluorescence at 535 nm (green) in HEK293 cell free culture (AID 720682)
Summary of the method: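 Each library compound, or DMSO control, is added by pintool to medium alone, comprising DMEM and 10% FBS. Emission at 535 nm following 485 nm excitation is quantified against fluorescein.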

[13] = qHTS assay to test for compound auto fluorescence at 590 nm (red) in HEK293 cell free culture (AID 720683)
Summary of the method: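 Cell-free wells of DMEM with 10% FBS received compound, and intrinsic fluorescence was read at excitation/emission 540/590 nm. Values expressed as equivalence to Rose Bengal sodium.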

[14] = qHTS assay to test for compound auto fluorescence at 590 nm (red) in HepG2 cell free culture (AID 720684)
Summary of the method: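 Auto fluorescence equivalency versus Rose Bengal sodium, red channel Ex/Em 540/590 nm; compounds in cell-free MEM/10% FBS; DMSO vehicle control.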

[15] = qHTS assay to test for compound auto fluorescence at 460 nm (blue) in HepG2 cell free culture (AID 720685)
Summary of the method: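 Cell-free plates of MEM plus 10% FBS received 23 nL compound or DMSO vehicle; blue-channel (405/460 nm) intensity scored against triamterene as reference fluorophore.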

[16] = qHTS assay to test for compound auto fluorescence at 535 nm (green) in HepG2 cell free culture (AID 720686)
[17] = qHTS assay to test for compound auto fluorescence at 460 nm (blue) in HepG2 cells (AID 720687)
Summary of the method: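 HepG2 cells in MEM with 10% FBS, attached overnight at 37 C, were exposed to compound or DMSO for 1 hr at 37 C, 5% CO2. Blue fluorescence was read at 405/460 nm, with triamterene as reference fluorophore.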

[18] = target: Glucocorticoid receptor (Homo sapiens) (UniProt P04150); assay: qHTS assay to identify small molecule agonists of the glucocorticoid receptor (GR) signaling pathway (AID 720691; active means well fitted activation curve with a large enough effect in the signal ratio in the repeat runs, not every such curve was filed as active; the % refers to the signal ratio)
Sequence of Glucocorticoid receptor (Homo sapiens) (P04150 whole entry, looked up): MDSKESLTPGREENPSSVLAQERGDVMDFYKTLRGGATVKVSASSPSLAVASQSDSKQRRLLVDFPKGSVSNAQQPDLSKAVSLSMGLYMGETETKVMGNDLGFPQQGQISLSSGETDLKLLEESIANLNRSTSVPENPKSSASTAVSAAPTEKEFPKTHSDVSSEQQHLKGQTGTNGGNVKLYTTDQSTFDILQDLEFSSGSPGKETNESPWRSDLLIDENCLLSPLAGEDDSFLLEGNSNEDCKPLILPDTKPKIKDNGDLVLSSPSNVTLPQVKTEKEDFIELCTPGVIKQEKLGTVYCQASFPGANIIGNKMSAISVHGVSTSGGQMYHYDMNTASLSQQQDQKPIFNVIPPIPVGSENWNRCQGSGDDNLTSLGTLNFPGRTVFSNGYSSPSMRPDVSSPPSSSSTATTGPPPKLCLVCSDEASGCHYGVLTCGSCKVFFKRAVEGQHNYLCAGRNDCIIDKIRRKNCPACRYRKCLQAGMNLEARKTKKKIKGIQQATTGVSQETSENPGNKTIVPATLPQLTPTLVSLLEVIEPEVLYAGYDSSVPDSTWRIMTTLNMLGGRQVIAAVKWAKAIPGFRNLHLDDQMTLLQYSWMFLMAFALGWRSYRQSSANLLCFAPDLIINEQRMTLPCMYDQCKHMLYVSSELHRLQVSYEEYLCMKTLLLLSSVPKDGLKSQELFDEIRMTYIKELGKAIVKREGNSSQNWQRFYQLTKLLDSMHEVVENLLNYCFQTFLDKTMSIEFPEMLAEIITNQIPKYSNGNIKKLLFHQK
Summary of the method: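 A HeLa cervical cancer line expressing GR and a glucocorticoid response element-driven beta-lactamase gene is treated with compounds for 18 h; LiveBLAzer B/G FRET substrate is then applied and fluorescence read.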

[19] = target: Glucocorticoid receptor (Homo sapiens) (UniProt P04150); assay: qHTS assay to identify small molecule antagonists of the glucocorticoid receptor (GR) signaling pathway (AID 720692; active means well fitted inhibition curve with a large enough effect in the signal ratio in the repeat runs, not every such curve was filed as active; the % refers to the signal ratio)
Summary of the method: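 GRE-bla HeLa line, dex-stimulated (5 nM final). Compound exposure 18 h, 37 C. Beta-lactamase FRET read after 2 h RT substrate.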

[20] = qHTS assay to test for compound auto fluorescence at 590 nm (red) in HEK293 cells (AID 720679)
Summary of the method: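 We plated HEK293 cells in 10% dialyzed FBS medium, let them adhere for 4-5 hr, then added 23 nL compound. Overnight at 37C and 5% CO2 preceded fluorescence measurement at 540/590nm.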
On the % scale 0 is the no-effect control and ±100 the full control effect.

O=C(O)COc1ccc2ccccc2c1
inactive: Potency [1] | Potency [2] | outcome [3] | outcome [4] | outcome [5] | Potency [6] | outcome [7] | outcome [8] | outcome [9] | outcome [10] | outcome [11] | outcome [12] | outcome [13] | outcome [14] | outcome [15] | outcome [16] | outcome [17] | Potency [18] | outcome [19]

Nc1cc(S(=O)(=O)O)ccc1O
inactive: Potency [1] | Potency [2] | outcome [3] | outcome [4] | outcome [5] | Potency [6] | outcome [8] | outcome [9] | outcome [20] | outcome [10] | outcome [11] | outcome [12] | outcome [13] | outcome [14] | outcome [15] | outcome [16] | outcome [17] | Potency [18] | outcome [19]

C/C=C/C(=O)CCCC
inactive: Potency [1] | Potency [2] | outcome [3] | outcome [4] | outcome [5] | Potency [6] | outcome [7] | outcome [8] | outcome [9] | outcome [10] | outcome [11] | outcome [12] | outcome [13] | outcome [14] | outcome [15] | outcome [16] | outcome [17]

C[C@@H]1CC[C@@]2(OC1)O[C@H]1C[C@H]3[C@@H]4CC[C@H]5C[C@@H](O)CC[C@]5(C)[C@H]4CC(=O)[C@]3(C)[C@H]1[C@@H]2C
inactive: Potency [1] | Potency [2] | outcome [3] | outcome [4] | outcome [5] | Potency [6] | fluorescence, % of fluorescein control [8] -0.248% [at 18.6 µM] | fluorescence, % of triamterene [9] 0.0136% [at 18.6 µM] | fluorescence, % of fluorescent control [20] 0.373% [at 18.6 µM] | fluorescence, % of fluorescein [10] -0.0442% [at 18.6 µM] | fluorescence, % of fluorescent control [11] 0.012% [at 18.6 µM] | activity change [12] -0.0372% [at 18.6 µM] | fluorescence, % of fluorescent control [13] 0.195% [at 18.6 µM] | fluorescence, % of Rose Bengal [14] 0.0999% [at 18.6 µM] | fluorescence, % of fluorescent control [15] 0.0653% [at 18.6 µM] | fluorescence, % of fluorescein control [16] 0.0232% [at 18.6 µM] | fluorescence, % of fluorescent control [17] -0.13% [at 18.6 µM]

O=C(c1ccccc1)c1cccc(O)c1
inactive: Potency [1] | Potency [2] | outcome [3] | outcome [4] | outcome [5] | outcome [7] | outcome [8] | outcome [9] | outcome [10] | outcome [11] | outcome [12] | outcome [13] | outcome [14] | outcome [15] | outcome [16] | outcome [17]
active: Potency [6] 27.7 µM

C/C=C(\C)C(=O)OC/C=C(\C)CCC=C(C)C
inactive: Potency [1] | Potency [2] | outcome [3] | outcome [4] | outcome [5] | Potency [6] | outcome [8] | outcome [9] | outcome [20] | outcome [10] | outcome [11] | outcome [12] | outcome [13] | outcome [14] | outcome [15] | outcome [16] | outcome [17] | Potency [18] | outcome [19]

CCCCCCCCOCCC#N
inactive: Potency [1] | Potency [2] | outcome [3] | outcome [4] | outcome [5] | Potency [6] | outcome [7] | outcome [8] | outcome [9] | outcome [10] | outcome [11] | outcome [12] | outcome [13] | outcome [15] | outcome [16] | outcome [17]

O=P(O)(O)C(O)(Cc1cccnc1)P(=O)(O)O
inactive: Potency [1] | Potency [2] | outcome [3] | outcome [4] | outcome [5] | Potency [6] | outcome [7] | outcome [8] | outcome [9] | outcome [20] | outcome [10] | outcome [11] | outcome [12] | outcome [13] | outcome [15] | outcome [16] | outcome [17] | Potency [18]

C[C@@H]1NC(=O)[C@@H](N)CNC(=O)[C@H](C2CCNC(N)=N2)NC(=O)/C(=C/NC(N)=O)NC(=O)[C@H](CNC(=O)C[C@@H](N)CCCN)NC1=O (some centres not stated)
inactive: Potency [1] | Potency [2] | outcome [3] | outcome [4] | outcome [5] | Potency [6] | outcome [8] | outcome [9] | outcome [20] | outcome [10] | outcome [11] | outcome [12] | outcome [13] | outcome [14] | outcome [15] | outcome [16] | outcome [17] | Potency [18] | outcome [19]

CCCCCCCC(=O)N(C)C
inactive: Potency [1] | Potency [2] | outcome [3] | outcome [4] | outcome [5] | Potency [6] | outcome [7] | outcome [8] | outcome [9] | outcome [10] | outcome [11] | outcome [12] | outcome [13] | outcome [14] | outcome [15] | outcome [16] | outcome [17]

CCCCCCCCCCCC(C)=O
inactive: Potency [1] | Potency [2] | outcome [3] | outcome [4] | outcome [5] | Potency [6] | outcome [8] | outcome [9] | outcome [10] | outcome [11] | outcome [12] | outcome [13] | outcome [14] | outcome [15] | outcome [16] | outcome [17] | Potency [18] | outcome [19]

Cc1ccc(NC(N)=O)cc1
inactive: Potency [1] | Potency [2] | outcome [3] | outcome [4] | outcome [5] | Potency [6] | outcome [7] | outcome [8] | outcome [9] | outcome [20] | outcome [10] | outcome [11] | outcome [12] | outcome [13] | outcome [15] | outcome [16] | outcome [17] | Potency [18]

CCCCC(CC)COC(=O)CC#N (configuration not stated)
inactive: Potency [1] | Potency [2] | outcome [3] | outcome [4] | outcome [5] | Potency [6] | outcome [7] | outcome [8] | outcome [9] | outcome [10] | outcome [11] | outcome [12] | outcome [13] | outcome [14] | outcome [15] | outcome [16] | outcome [17]

CCCCS
inactive: Potency [1] | Potency [2] | outcome [3] | outcome [4] | outcome [5] | Potency [6] | outcome [7] | outcome [8] | outcome [9] | outcome [20] | outcome [10] | outcome [11] | outcome [12] | outcome [13] | outcome [15] | outcome [16] | outcome [17] | Potency [18] | outcome [19]

CC(C)(Sc1cc(C(C)(C)C)c(O)c(C(C)(C)C)c1)Sc1cc(C(C)(C)C)c(O)c(C(C)(C)C)c1
inactive: Potency [1] | Potency [2] | outcome [3] | outcome [4] | outcome [5] | Potency [6] | fluorescence, % of fluorescein control [8] -0.143% [at 18.6 µM] | fluorescence, % of triamterene [9] -0.428% [at 18.6 µM] | fluorescence, % of fluorescent control [20] -1.27% [at 18.6 µM] | fluorescence, % of fluorescein [10] 0.0112% [at 18.6 µM] | fluorescence, % of fluorescent control [11] -0.101% [at 18.6 µM] | activity change [12] 0.0049% [at 18.6 µM] | fluorescence, % of fluorescent control [13] -0.146% [at 18.6 µM] | fluorescence, % of fluorescent control [15] -0.0941% [at 18.6 µM] | fluorescence, % of fluorescein control [16] -0.106% [at 18.6 µM] | fluorescence, % of fluorescent control [17] 0.0012% [at 18.6 µM] | Potency [18]
